# Reference: PubChem BioAssay (Tox21)
# Several values for one entry are separate records, joined by “and”; a condition that tells them apart may be missing. Identical values can stand only once. Records with an inconclusive call do not appear. Entries that show only a call come without a potency. Activity calls are given as the source filed them. Unless noted, calls follow the shape of the dose curve; as a rule, active = well fitted curve in the direction sought with a large enough effect in the repeat runs; inconclusive = weak or mixed curves; inactive = no such curve, though single readings can be large; an effect the other way counts as inactive or inconclusive.
# How the values were obtained:
# [1] = system: thyroid hormone receptor (rat, GH3 cells); assay: qHTS assay to identify small molecule agonists of the thyroid receptor (TR) signaling pathway (AID 743066; calls by dose curve; also: potency is read from the fitted curve at half-maximal effect)
# [2] = target: Estrogen receptor (Homo sapiens) (UniProt P03372); assay: qHTS assay to identify small molecule antagonists of the estrogen receptor alpha (ER-alpha) signaling pathway (AID 743069; active = well fitted curve in the direction sought with a large enough effect in the signal ratio in the repeat runs, not every such curve was filed as active; the % refers to the signal ratio)
# In short: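 Fluorescence intensity from a beta-lactamase FRET substrate served as the read-out. Cells: HEK293 with stably integrated ER-alpha-UAS-bla reporter. Agonist 17beta-estradiol was co-added with compounds; incubation 18 hr at 37C, substrate 2 hr at room temperature.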
# [3] = target: Estrogen receptor (Homo sapiens) (UniProt P03372); assay: qHTS assay to identify small molecule agonists of the estrogen receptor alpha (ER-alpha) signaling pathway (AID 743075; calls by dose curve; also: potency is read from the fitted curve at half-maximal effect)
# [4] = target: Estrogen receptor (Homo sapiens) (UniProt P03372); assay: qHTS assay to identify small molecule agonists of the estrogen receptor alpha (ER-alpha) signaling pathway using the BG1 cell line (AID 743079); settings: BG1Luc4E2 cells, ERE-luciferase agonist, 22 h; activation: at 70.3 µM (top of the series); also: nearly all actives have a fitted effect of over 20% in size; also: potency is read from the fitted curve at half-maximal effect
# [5] = qHTS assay to identify small molecule antagonists of the estrogen receptor alpha (ER-alpha) signaling pathway using the BG1 cell line (AID 743080; calls by dose curve;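 also: BG1 cells stimulated with 17beta-estradiol alongside compound; nearly all actives have a fitted effect of over 25% in size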; also: potency is read from the fitted curve at half-maximal effect); settings: BG1Luc4E2 ERE-luciferase antagonist mode, luminescence; activity change, negative = inhibition: at 70.3 µM (top of the series)
# In short: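 Luminescence from a 4×ERE-luciferase reporter in BG1-Luc-4E2 cells served as read-out. Cells, pre-cultured 5 days in stripped-serum phenol-red-free medium, were exposed to compound with 17beta-estradiol co-stimulation for 21.5 h at 37 C.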
# [6] = qHTS assay to identify small molecule antagonists of the estrogen receptor alpha (ER-alpha) signaling pathway using the BG1 cell line - cell viability counter screen (AID 743081);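 also: compound given together with 17beta-estradiol as the ER stimulus; nearly all actives have a fitted effect of over 45% in size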
# [7] = target: Aromatase (Homo sapiens) (UniProt P11511); assay: qHTS assay to identify aromatase inhibitors (AID 743083); also: nearly all actives have a fitted effect of over 55% in size; also: potency is read from the fitted curve at half-maximal effect
# [8] = qHTS assay to identify small molecule antagonists of the estrogen receptor alpha (ER-alpha) signaling pathway - cell viability counter screen (AID 743074; calls by dose curve; also: nearly all actives have a fitted effect of over 45% in size; also: potency is read from the fitted curve at half-maximal effect)
# [9] = qHTS assay to identify small molecule antagonists of the thyroid receptor (TR) signaling pathway (AID 743065); also: nearly all actives have a fitted effect of over 55% in size; also: potency is read from the fitted curve at half-maximal effect
# In short: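 Antagonism measured as loss of luciferase signal in GH3 cells stably carrying a TRE-luciferase reporter, co-treated with compound and T3 (1 nM final) for 23.5 h at 37 C. Viability was read in the same well by CellTiter-Fluor.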
# Chain of Estrogen receptor (Homo sapiens) (P03372 whole entry, looked up): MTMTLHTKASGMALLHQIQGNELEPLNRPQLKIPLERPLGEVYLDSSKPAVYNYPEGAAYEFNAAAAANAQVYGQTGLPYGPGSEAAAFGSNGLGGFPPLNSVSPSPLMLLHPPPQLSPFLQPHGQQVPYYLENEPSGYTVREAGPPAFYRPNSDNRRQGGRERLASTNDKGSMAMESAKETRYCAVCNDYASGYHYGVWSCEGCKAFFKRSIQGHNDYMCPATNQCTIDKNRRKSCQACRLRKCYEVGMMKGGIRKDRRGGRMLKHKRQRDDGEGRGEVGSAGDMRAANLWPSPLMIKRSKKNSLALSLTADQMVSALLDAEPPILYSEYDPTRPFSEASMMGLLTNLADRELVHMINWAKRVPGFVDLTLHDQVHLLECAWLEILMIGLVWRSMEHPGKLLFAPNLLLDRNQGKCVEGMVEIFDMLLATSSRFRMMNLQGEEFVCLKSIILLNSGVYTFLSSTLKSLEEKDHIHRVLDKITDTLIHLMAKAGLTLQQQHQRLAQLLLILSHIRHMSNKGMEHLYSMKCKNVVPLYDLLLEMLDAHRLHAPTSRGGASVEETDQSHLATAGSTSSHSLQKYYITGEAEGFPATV
# Chain of Aromatase (Homo sapiens) (P11511 whole entry, looked up): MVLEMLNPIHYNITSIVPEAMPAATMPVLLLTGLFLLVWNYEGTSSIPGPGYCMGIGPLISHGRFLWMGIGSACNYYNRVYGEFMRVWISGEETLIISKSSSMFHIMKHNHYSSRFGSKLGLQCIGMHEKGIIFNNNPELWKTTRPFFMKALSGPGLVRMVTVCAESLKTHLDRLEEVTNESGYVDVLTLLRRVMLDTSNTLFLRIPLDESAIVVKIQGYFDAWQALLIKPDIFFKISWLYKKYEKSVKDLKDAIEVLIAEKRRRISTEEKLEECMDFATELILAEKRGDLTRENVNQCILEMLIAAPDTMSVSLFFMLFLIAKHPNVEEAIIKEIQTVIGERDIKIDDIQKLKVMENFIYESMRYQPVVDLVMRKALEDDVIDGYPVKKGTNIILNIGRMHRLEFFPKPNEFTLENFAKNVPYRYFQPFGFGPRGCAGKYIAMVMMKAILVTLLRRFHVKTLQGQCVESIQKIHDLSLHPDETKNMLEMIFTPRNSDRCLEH
Structure (SMILES),Potency [1],Potency [2],Potency [3],Potency [4],Potency [5],Potency [6],Potency [7],Potency [8],Potency [9],activation [4]
CCO[Si](CCCSSSSCCC[Si](OCC)(OCC)OCC)(OCC)OCC,inactive,inactive,inactive,inactive,inactive,inactive,inactive,–,–,–
CCCN(CCc1cccs1)[C@H]1CCc2c(O)cccc2C1,inactive,inactive,inactive,inactive,inactive,inactive,26.6 µM (active),inactive,–,–
CCCCCCCC/C=C\CCCCCCCC(=O)OCCOC(=O)CCCCCCC/C=C\CCCCCCCC,inactive,–,inactive,71.2 µM (active),inactive,inactive,inactive,inactive,inactive,–
CN(Cc1cc(Br)cc(Br)c1N)C1CCCCC1,inactive,–,inactive,–,inactive,inactive,inactive,inactive,–,–
Clc1ccc(C(c2ccccc2Cl)C(Cl)Cl)cc1 (stereo not given),inactive,–,–,–,–,inactive,inactive,inactive,–,–
Cc1cccc(C)c1NC(=O)CN1CCN(CCCC(c2ccc(F)cc2)c2ccc(F)cc2)CC1,–,–,–,–,–,inactive,inactive,inactive,–,–
CNC(=S)NN,inactive,–,inactive,–,–,inactive,61.1 µM (active),inactive,61.1 µM (active),–
COc1cc(C(C)C)c2c(c1)S(=O)(=O)N(COc1cc(=O)n3cccc(OCCN4CCCCC4)c3n1)C2=O,inactive,–,inactive,inactive,inactive,inactive,–,inactive,13 µM (active),–
CC(C)c1ccc(O)c(C(C)C)c1,inactive,inactive,inactive,inactive,54.5 µM (active),inactive,–,–,–,–
CCCCC(CC)COC(=O)c1ccc(O)cc1 (stereo not given),inactive,–,–,–,–,inactive,15.3 µM (active) and 19.3 µM (active),54.7 µM (active),–,–
CCCCN(CCCC)CCC(O)c1cc2c(Cl)cc(Cl)cc2c2cc(C(F)(F)F)ccc12 (stereo not given),–,inactive,inactive,inactive,inactive,inactive,inactive,inactive,–,–
O=C(Oc1ccccc1)c1cccc(C(=O)Oc2ccccc2)c1,inactive,–,–,–,–,–,inactive,–,inactive,–
CCCCNc1c(C(=O)OCC)c(C)nc2c1cnn2CC,inactive,inactive,inactive,inactive,inactive,inactive,inactive,inactive,–,–
NC(=O)c1nc(-c2cccc(-c3cc(F)ccc3OCC(F)(F)C(F)(F)F)c2)n[nH]1,–,–,inactive,–,68.6 µM (active),inactive,30.6 µM (active),–,–,–
C[C@H]1O[C@@H](O[C@H]2[C@@H](O)C[C@H](O[C@H]3[C@@H](O)C[C@H](O[C@H]4CC[C@@]5(C)[C@H](CC[C@@H]6[C@@H]5C[C@@H](O)[C@]5(C)[C@@H](C7=CC(=O)OC7)CC[C@]65O)C4)O[C@@H]3C)O[C@@H]2C)C[C@H](O)[C@@H]1O,–,–,–,–,–,inactive,inactive,0.0195 µM (active),–,–
O=C1OC(OC(=O)c2cccnc2Nc2cccc(C(F)(F)F)c2)c2ccccc21 (stereo not given),inactive,–,–,–,–,inactive,inactive,inactive,29.8 µM (active),–
C1CC(COCC2CO2)CCC1COCC1CO1 (stereo not given),inactive,–,inactive,inactive,inactive,inactive,–,inactive,61.1 µM (active),–

Structure (SMILES),Potency [1],Potency [2],Potency [3],Potency [4],Potency [5],Potency [6],Potency [7],Potency [8],Potency [9],activation [4]
Clc1ccc(C(Cn2ccnc2)OCc2c(Cl)cccc2Cl)c(Cl)c1 (stereo not given),–,–,–,inactive,inactive,inactive,10.1 µM (active),inactive,11.4 µM (active),–
CC(C)c1cccc(C(C)C)c1N1C(=O)c2ccc(O)cc2C1=O,–,–,–,–,–,–,54.5 µM (active),–,4.86 µM (active),–
CCCCCCCCCC(=O)N(C)C,inactive,–,–,–,–,inactive,–,inactive,inactive,–
c1cc2c3c(c1)ccc1cccc(c13)C2,inactive,–,–,–,–,inactive,inactive,inactive,inactive,–
C=CC(=O)OCCC#N,inactive,–,–,–,–,inactive,–,inactive,54.8 µM (active),–
Cc1occc1SSc1ccoc1C,inactive,–,–,–,–,inactive,30.6 µM (active),inactive,68.6 µM (active),–
CSc1c(Cl)c(Cl)c(Cl)c(Cl)c1Cl,–,–,–,–,–,inactive,inactive,–,–,–
C[C@]12CC[C@H]3C(=CCc4cc(O)ccc43)[C@@H]1CCC2=O,1.54 µM (active),–,–,–,–,inactive,inactive,inactive,–,38% (active)
C=CC(=C)CCC=C(C)C,inactive,–,–,–,–,inactive,inactive,inactive,inactive,–
O=C(c1ccccc1)c1cc(Cl)ccc1O,inactive,–,58.5 µM [activator] (active),–,inactive,inactive,–,inactive,inactive,22.1% (active)
CCN(CC)CCSC(=O)C(c1ccccc1)c1ccccc1,inactive,–,inactive,inactive,–,inactive,inactive,inactive,26.6 µM (active),–
Clc1ccccc1CN1CCc2sccc2C1,inactive,–,–,–,–,inactive,inactive,inactive,–,–
CCCCCCC(C)OC(=O)COc1nc(F)c(Cl)c(N)c1Cl (stereo not given),inactive,–,–,–,–,inactive,–,inactive,–,–
C[n+]1c2cc(N)ccc2cc2ccc(N)cc21 (tested in a mixture with another compound),–,–,–,–,–,–,18.8 µM (active),inactive,6.68 µM (active),–
CCCCCCCCCCCC(=O)N(CC)CC,inactive,–,–,–,–,inactive,inactive,inactive,inactive,–
CC(O)C#CC(C)O (stereo not given),inactive,–,inactive,inactive,–,inactive,–,inactive,60.5 µM (active),–
Brc1ccccc1-c1ccccc1,inactive,–,–,–,–,–,–,–,–,–
